# Screening results as filed in PubChem.
# FBA Mtb inh = inhibitors of M. tuberculosis fructose-bisphosphate aldolase; purified M. tuberculosis FBA, fluorescence read-out; 360,000 tested, 2.3% active; inhibition, % at 1 µM; AID 588726; P9WQA3; in the data active = inhibition above about 27%;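 note: 0% = vehicle and 100% = reference inhibitor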
# Target sequence (P9WQA3 whole entry, looked up): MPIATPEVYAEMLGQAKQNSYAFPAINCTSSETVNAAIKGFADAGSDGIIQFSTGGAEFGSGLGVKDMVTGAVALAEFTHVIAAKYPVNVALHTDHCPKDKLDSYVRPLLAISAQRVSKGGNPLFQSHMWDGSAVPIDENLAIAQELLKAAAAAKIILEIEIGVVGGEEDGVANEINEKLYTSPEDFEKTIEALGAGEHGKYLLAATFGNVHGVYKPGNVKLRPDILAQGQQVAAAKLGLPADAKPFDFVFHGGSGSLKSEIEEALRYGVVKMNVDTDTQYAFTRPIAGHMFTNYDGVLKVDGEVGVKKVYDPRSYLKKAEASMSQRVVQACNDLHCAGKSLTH
# BH1578 lux ind = quorum light induction in luxS cqsA deficient V. cholerae; V. cholerae BH1578 lux reporter, luminescence, 6 h; activation, % at 18.7 µM; AID 588436; 350,000 tested, 0.16% active; in the data active = activation mostly above about 9.7%, no sharp cut-off
# CCHFV vOTU inh = CCHFV vOTU protease inhibition | inhibition, % at 11.5 µM | AID 651958 | Pep-AMC fluorescence | 370,000 tested, 0.55% active; note: 0% = vehicle wells with enzyme and 100% = no enzyme wells
# GDH-TPI counter-1 = counter-screen for M. tuberculosis FBA inhibitors: GDH-TPI coupled enzymes; GDH-TPI coupled enzyme counterscreen, NADH absorbance; inhibition, % at 4.8 µM; 360,000 tested, 1.2% active; AID 588335;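 note: 0% = DMSO wells and 100% = wells lacking the enzyme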
# Mtb FBA confirm = Mtb FBA inhibition, confirmed; shares compounds with FBA Mtb inh; purified M. tuberculosis FBA, fluorescence read-out; inhibition, % at 1 µM; 5,600 tested, 78% active; in the data active = inhibition above about 27%;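 note: 0% = vehicle wells and 100% = reference inhibitor wells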
# GDH-TPI counter-2 = GDH-TPI inhibition counter-screen for FBA inhibitors. shares compounds with FBA Mtb inh. GDH-TPI coupled enzyme counterscreen, fluorescence. inhibition, % at 1 µM. 5,600 tested, 81% active; in the data active = inhibition above about 10%
# * marks the source's active call; other numbers are inactive results; i = inactive; x = not tested or not shown; + = active, no number. The list is not random: actives were taken first. Their share in the collection is about 3.9%. Cut-off read from the data, not from the text of the source, unless noted: active = inhibition above about 30%; inactive = the rest.
SMILES,FBA Mtb inh,BH1578 lux ind,CCHFV vOTU inh,GDH-TPI counter-1,Mtb FBA confirm,GDH-TPI counter-2
CC(=O)Nc1cccc(Oc2nc(C)cc(C)c2C#N)c1,9,0,1,3,x,x
c1ccc(-c2nc3ccccc3[nH]2)cc1,11,i,-3,4,x,x
COc1ccc(NC(=O)CC2C(=O)N(C)C(=S)N2Cc2ccc3c(c2)OCO3)cc1 (stereo not given),80*,0,-1,5,39*,33*
c1cnc2nc(CSc3ncn[nH]3)cn2c1,88*,-1,-67,3,184*,144*
COCCCn1c(=O)/c(=C/c2ccccc2OC(F)F)s/c1=C(\C#N)C(=O)NCCOC,1,-1,4,18,x,x
COc1cccc2c3c(c(C)nc12)CC(C)O3 (stereo not given),40*,4,-31,4,106*,75*
COc1ccc(-n2cc(CNC3CCN(C)CC3)c(-c3cccc(F)c3)n2)cc1,64*,-1,7,13,189*,162*
CCOP(=O)(OCC)c1nc(-c2ccccc2)oc1NCc1ccccc1,82*,1,-26,8,24,13*
CCOC(=O)N1CCN(C(=O)c2cn(CCOC)c(=O)c3c2c2ccccc2n3C)CC1,43*,0,-47,18,+,+
Nc1ccc2oc3ccccc3c2c1,27*,i,-13,5,2,-9
COc1ccc(/C=C/C(=O)NCCN=C2NS(=O)(=O)c3ccccc32)cc1,-1,-2,-4,6,x,x
COc1ccc2[nH]c3c(c2c1)CCNC3=O,88*,i,-34,2,44*,36*
Cc1ccc(NC(=O)Cn2ncc3c([nH]c4ccccc43)c2=O)cc1Cl,2,0,17,4,x,x
CC1(C)CC(NCc2cccc([N+](=O)[O-])c2)CC(C)(C)N1,0,i,-1,-2,x,x
CCc1cc(=O)n2c([nH]c3ccccc32)c1C#N,66*,0,-48,1,60*,50*
C/C=C(/C)C(=O)O[C@@H]1Cc2c(ccc3ccc(=O)oc23)OC1(C)C,45*,0,-19,15,68*,42*
COc1ccc(-c2ccc3c(n2)CCCN3S(=O)(=O)c2cccs2)cc1,x,x,-10,x,x,x
O=C(NCc1ccco1)/C(=C\c1ccccc1)NC(=O)c1ccccc1,2,0,-7,-10,x,x
COC(=O)c1ccc(-c2ccc(F)cc2)nc1C,2,i,-6,4,x,x
CCN(CC)C(=O)[C@H]1C[C@H](CC(=O)NCCN2CCOCC2)C(=O)N2CCc3c([nH]c4cc(-c5ccco5)ccc34)[C@]12C,50*,i,-45,6,65*,39*
CC(C)(C)OC(=O)[C@H](Cc1ccccc1)NC(=O)c1[nH]cnc1C(=O)Nc1cccc(Cl)c1,-2,4,5,0,x,x
O=C(CNC(=O)c1ccco1)OCc1ccc(Br)cc1,-1,-1,x,3,x,x
CC(C)(C)OC(=O)N[C@@H](Cc1ccccc1)c1nnc(SCC(N)=O)o1,-5,-1,-9,4,x,x
c1ccc(C[n+]2cccc3c4ccccc4ccc32)cc1,40*,x,-66,6,+,+
Cn1c(=O)c2cc(NC(=S)NCc3ccccc3F)ccc2n1C,57*,0,-107,8,18,12*
SMILES,FBA Mtb inh,BH1578 lux ind,CCHFV vOTU inh,GDH-TPI counter-1,Mtb FBA confirm,GDH-TPI counter-2
CN1CCSc2ccc(C(=O)Nc3ccc(Cl)cc3)cc21,33*,2,-12,13,13,3
COC(=O)[C@]12C[C@H](CC(=O)N3CCCCC3)C(=O)N(CCC3=CCCCC3)C1=C[C@H](COCc1ccccc1)O[C@@H]2C,x,x,9,x,x,x
COc1cc(OC)cc(-c2c(C#Cc3ccsc3)c3cc(-c4ccc(C(N)=O)cc4)ccc3n2C)c1,32*,-11,8,3,36*,16*
COc1cccc(OC)c1-c1nnc(-c2cn(C)c3ccccc23)o1,80*,i,-9,-4,+,178*
Cc1nnc(C)n1/N=C/c1ccccc1,1,0,-8,1,x,x
COC(=O)CC(=O)CSc1nc2c(cc1C#N)CCCCC2,39*,-2,-25,16,141*,98*
Cc1c(CC(=O)O)c(=O)oc2cc(OCc3ccc(Br)cc3)ccc12,86*,1,-58,17,139*,122*
Cc1ccc(C(=O)N2CCN(c3cccc(C)c3C)CC2)cc1S(=O)(=O)N1CCOCC1,0,i,8,6,x,x
O=C(OCC(=O)N1CCCc2ccccc21)c1ccccc1NCCO,99*,7,-98,-9,148*,140*
O=S(=O)(Nc1ccc(-c2nc3ccccc3o2)cc1)c1ccccc1,87*,i,11,43*,131*,110*
CCCCOc1ncnc2c1[nH]c1ccc(C)cc12,38*,-1,-1,-4,-7,-4
Cc1cccc(NC(=O)c2cnc3scc(C)n3c2=O)c1,0,0,6,-4,x,x
Cc1nc2cc(-c3ccccc3)sc2c(=O)n1N,1,0,-8,5,x,x
Cn1c(=O)c2cc(NC(=O)CCc3cccc(Cl)c3)ccc2n1Cc1cccc(C(F)(F)F)c1,37*,i,10,-4,96*,84*
O=C1NC(=O)c2cc(NC(=O)C3CCCCC3)ccc21,44*,5,-39,-6,132*,88*
CCOc1ccc(-c2cc(C)n3nc(C(N)=O)cc3n2)cc1,52*,i,-56,5,-2,-1
Cc1ccc(S(=O)(=O)CCc2nnc(NC(=O)CCl)s2)cc1C,0,0,20,1,x,x
CC1Cc2ccccc2N1C(=S)NC1CCCC1 (stereo not given),-1,0,14,-2,x,x
Cc1ccc(C)c(C2NC(=O)c3ccccc3N2)c1 (stereo not given),63*,-1,-109,7,93*,72*
COc1ccc(CNC(=O)c2cc3ccccc3oc2=O)cc1,3,i,-1,15,x,x
Cc1cc(NC(=O)c2c(C)noc2C)no1,1,0,-8,15,x,x
COc1ccc(-c2ccc3c(c2)S(=O)(=O)c2cccc(C(=O)NCCOc4ccccc4)c2C3=O)cc1OC,52*,i,x,11,39*,29*
CN1C(=O)N(C)C(=O)C2(Cc3c(ccc4ccccc34)N(C)C2)C1=O,-1,-1,-1,10,x,x
